Measured values reported in PubChem BioAssay AID1814 (Broad Institute, 2009).
Among all 300,000 compounds or so, about 22,000 (7.3%) were called active. Another 2% or so got no clear call; they are omitted. Only a selection was taken, and actives are over-represented in it overall. Values without a mark were called inactive. Rule as the data show it: active = activity score below about -60%; inconclusive = mostly about -28% to -61%; inactive = positive scores.

Test: Activators working through SNCA 5'UTR binding (MLPCN) (AID 1814)
Conditions: alpha-synuclein 5'UTR reporter, activators screen; active compounds read low; tested at 7.5 µM

Row | Structure (SMILES) | activity score
1 | S=c1[nH]nc(-c2cccnc2)n1/N=C/C(Cl)=C\c1ccccc1 | -177% (active)
2 | COc1ccc(NC(=O)Nc2ccc3nsnc3c2)cc1 | -138% (active)
3 | CCOc1ccc(NC(=O)c2ccc(NC(=O)COC(=O)c3ccc(NC(=O)CC#N)cc3)cc2)cc1 | -88.1% (active)
4 | CCOC(=O)C1=C(CN2CCc3ccccc32)NC(=O)NC1c1ccc(Cl)cc1 (configuration not stated) | 44.8%
5 | C/C(=N\Nc1nc2ccccc2[nH]1)c1cccs1 | -116% (active)
6 | CC(C)c1ccc(C(=O)NCCCc2ccccc2)cc1 | -150% (active)
7 | COc1cc(/C=C2/C(=O)ON=C2C)ccc1OCc1ccccc1F | -183% (active)
8 | O=C(c1cnn(-c2ccc(Cl)cc2)c1)c1ccccc1O | -238% (active)
9 | C/C(=N\NS(=O)(=O)c1ccc(Cl)cc1)c1ccc(NC(=O)c2ccco2)cc1 | -87.4% (active)
10 | C/C(=N\NC(=O)c1ccc2ccccc2c1)c1cccnc1 | -68.8% (active)
11 | OCCN1CCN(C(=S)c2ccc(-c3ccccc3)cc2)CC1 | 88%
12 | O=C(c1ccc(Cl)cc1)c1cnc(Nc2ccccc2)s1 | -159% (active)
13 | CC(=O)NCC(=O)N1CCC(n2nccc2NC(=O)CCCc2ccccc2)CC1 | -67.3% (active)
14 | COc1cc(NC(=O)c2ccc(-c3csc(C)n3)cc2)c(OC)cc1Cl | -64.4% (active)
15 | S=C(Nc1ccc(Br)cc1Cl)N1CCC2(CC1)OCCO2 | -70.7% (active)
16 | O=C(NCCc1ccccc1)Oc1ccc(Cl)cc1 | -107% (active)
17 | Cc1ccccc1-n1c(C)cc(/C=C2\NC(=O)NC2=O)c1C | -131% (active)
18 | CCc1cc2c(=O)c(-c3ccon3)c(N)oc2cc1OC | -160% (active)
19 | CN(C)c1nc(=Nc2cccc(Cl)c2)ss1 | -64.3% (active)
20 | O=C(c1ccc(CSc2ccccc2)cc1)N1CCCCCC1 | -99.5% (active)
21 | O=C1N=C(N2CCOCC2)S/C1=C\C=C/c1ccccc1 | -170% (active)
22 | O=C(NC1CCCC1)c1cc(-c2ccccc2)on1 | -324% (active)
23 | Cc1ccc(O)c(NC(=O)c2cc(-c3ccco3)on2)c1 | -184% (active)
24 | Cc1cc(C(=O)COC(=O)CNC(=O)c2ccc(F)cc2)c(C)n1Cc1ccco1 | -113% (active)
25 | O=C(NCCc1ccccc1)c1ccc2c(c1)N(Cc1ccccc1)CCS2 | -105% (active)
26 | COc1c(O)cc2oc(-c3ccc(O)c(O)c3)cc(=O)c2c1O | -140% (active)

Row | Structure (SMILES) | activity score
27 | CC(C)OC(=O)c1sc2nc3c(cc2c1N)C(=O)CCC3 | -182% (active)
28 | CC(=O)c1ccc(NC(=O)CSC(=S)N2CCCC2)cc1 | -76.2% (active)
29 | Cc1nc(NC(=O)C2CCCCC2)sc1C | -136% (active)
30 | Cc1c(Cl)c([N+](=O)[O-])nn1Cc1ccc(C(=O)N/N=C\c2cc(Cl)ccc2O)o1 | 81.2%
31 | CCS(=O)(=O)c1cc([N+](=O)[O-])c(Sc2ccccc2N)s1 | -91.3% (active)
32 | CC(=O)Nc1ccc(NC(=O)COc2ccccc2C(=O)Nc2cccc(Cl)c2Cl)cc1 | 41.1%
33 | O=C(Nc1ccccc1)c1ccc2c(c1)OCO2 | -148% (active)
34 | c1ccc(-c2cc(-c3ccccc3)[nH]n2)cc1 | -106% (active)
35 | S=C(Nc1ccc2c(c1)OCO2)N1CCCC1 | -93.7% (active)
36 | COc1cccc2sc(Nc3nc(C)c(C(C)=O)s3)nc12 | -179% (active)
37 | O=[N+]([O-])c1ccc2c(c1)C(O)n1nc(-c3ccccc3)nc1S2 (configuration not stated) | -63.3% (active)
38 | Oc1ccc(/C=N/NC2=NCCCCC2)c(O)c1 | -141% (active)
39 | Cc1ccc(NC(=O)c2cc(-c3ccccc3O)n[nH]2)cc1C | -129% (active)
40 | CS(=O)(=O)N1CCc2cc(C(=O)Nc3ccccc3)ccc21 | -104% (active)
41 | COc1ccc(-c2nc(-c3ccccc3)no2)c(OC)c1 | 68.9%
42 | COc1ccc(-c2csc3nc(-c4ccccc4F)oc(=O)c23)cc1OC | -63.1% (active)
43 | Cc1cccc(C(=O)OC(C)CN2CCN(C)CC2)c1 (configuration not stated) | -64.7% (active)
44 | O=[N+]([O-])c1cccc(Nc2c3ccccc3nc3ccccc23)c1 | -124% (active)
45 | O=C(c1cc(COc2ccc(F)c(F)c2)on1)N1CCOCC1 | -68.2% (active)
46 | O=C(COc1ccc([N+](=O)[O-])cc1)Nc1ccc(N2CCCC2)cc1 | -69.6% (active)
47 | COc1ccc(Nc2cc(=O)oc3ccccc23)cc1 | -97.7% (active)
48 | CSCCNC(=O)c1ccc2nc(Cc3ccccc3F)oc2c1 | -130% (active)
49 | Cc1ccc(NC(=O)c2sccc2C)cc1[N+](=O)[O-] | -217% (active)
50 | Cc1ccc(S(=O)(=O)NC(=O)Nc2nc(-c3ccc(F)c(F)c3)cs2)cc1 | -61.5% (active)
51 | COc1ccc2[nH]c(C(=O)Nc3ccccc3Cl)cc2c1 | -132% (active)
52 | COc1ccc(-c2nnc(SC(C)C#N)o2)cc1 (configuration not stated) | -98.3% (active)

Row | Structure (SMILES) | activity score
53 | O=C(Nc1ccc(OC(F)(F)F)cc1)c1ccc2c(c1)no[n+]2[O-] | -72.3% (active)
54 | Cc1cc(NC(=O)COc2ccc(Cl)cc2Cl)n(CCC#N)n1 | -122% (active)
55 | Cc1onc(-c2ccccc2Cl)c1C(=O)N(Cc1ccc(N(C)C)cc1)C(C)C | 73.1%
56 | COC(=O)c1ccc(NC(=O)c2ccco2)cc1 | -107% (active)
57 | COc1ccc(-c2c(C#Cc3ccccc3)c3ccccc3n2C)cc1 | -87.3% (active)
58 | COc1cccc(NC(C)=[N+](C)CCNS(=O)(=O)c2ccc(Cl)cc2)c1 | -156% (active)
59 | Cc1ccc(O)c(-c2cc(C(=O)NCc3ccccc3)[nH]n2)c1 | -148% (active)
60 | CCOC(=O)c1cc2cc(C)ccc2[nH]1 | -132% (active)
61 | COC(=O)c1c(NC(=O)COc2ccc(Cl)cc2Cl)sc2c1CC(C)(C)NC2(C)C | 102%
62 | O=C1C(C=NCC2CCCO2)=C(O)c2ccccc21 (configuration not stated) | -95.6% (active)
63 | Cc1c(NC(=O)c2cc(-c3ccc(Cl)s3)nc3ccccc23)c(=O)n(-c2ccccc2)n1C | -105% (active)
64 | Oc1c(CN2CCN(c3ccc(F)cc3)CC2)cc(Cl)c2cccnc12 | 69.6%
65 | COC(=O)c1sc(NC(=O)c2csc3c2CCCC3)nc1C | -228% (active)
66 | O=C(NC1=NCCS1)c1ccc(Cl)s1 | -112% (active)
67 | COC(=O)c1cn(CC(=O)NCc2cccs2)c2ccccc12 | -111% (active)
68 | COc1ccc(OCC(=O)Nc2cc(C)c(Cl)cc2OC)c([N+](=O)[O-])c1 | -102% (active)
69 | O=C(O)c1ccccc1CSc1nc2ccccc2s1 | -62.9% (active)
70 | O=C(c1cc(-c2cccs2)on1)N1CCCCC1 | -73.9% (active)
71 | COc1ccc2[nH]c3c(=O)n(Cc4ccco4)cnc3c2c1 | -65.2% (active)
72 | O=C(Nc1nc2ccc([N+](=O)[O-])cc2s1)c1ccncc1 | -104% (active)
73 | CCN1/C(=C/C(=S)Nc2ccccc2)Sc2ccccc21 | -111% (active)
74 | COc1cc(NC(=S)N2CCCC(C)C2)c(OC)cc1Cl (configuration not stated) | -79% (active)
75 | N#C/C=C1\Sc2ccccc2C(=O)N1CC(=O)N1CCN(S(=O)(=O)c2ccccc2)CC1 | -152% (active)
76 | C=CCn1c(C)cc(C2=NNC(=NCC)SC2)c1C | 105%
77 | COC(=O)c1c(NC(=O)c2ccc(S(=O)(=O)N3CCOCC3)cc2)sc2c1CCN(C(C)C)C2 | -85.3% (active)
78 | Nn1c(SCc2ccccc2)nnc1C1CCCCC1 | -110% (active)

Row | Structure (SMILES) | activity score
79 | Cc1c(C(=O)Nc2ccccn2)oc2ccc(Br)cc12 | -122% (active)
80 | CC(C)n1cnc2c(Nc3cccc(Cl)c3)nc(N(CCO)CCCO)nc21 | 64.7%
81 | O=C(CC1CCCCC1)NCc1ccc(F)cc1 | -72.4% (active)
82 | CC(C)(C)c1ccc(/C=C2\SC(=O)N=C2N)cc1 | -78.7% (active)
83 | O=C(Nc1ccc(F)cc1)c1cc2c(s1)CCCC2 | -165% (active)
84 | O=C(c1cccs1)N1CCCC(c2nc(-c3ccc(F)cc3)no2)C1 (configuration not stated) | -91.6% (active)
85 | CC(C)(C)C(=O)c1cnc(Nc2ccccc2)s1 | -123% (active)
86 | C=CCn1c(=NC(=O)c2cccs2)sc2cc(NC(C)=O)ccc21 | -164% (active)
87 | Cc1sc2ncnc(Sc3nc4ccccc4s3)c2c1C | -71% (active)
88 | Clc1cccc(-c2nc3nc4ccccc4nc3n2Cc2ccco2)c1 | -77.2% (active)
89 | O=C(N/N=C/c1ccc([N+](=O)[O-])cc1)c1c[nH]c2ccccc12 | -66.7% (active)
90 | COc1cccc(-c2nn(-c3ccccc3)cc2/C=C(\C#N)C(=O)NCCCn2ccnc2)c1 | -65.4% (active)
91 | Nc1ccc(N=Nc2ccccc2Cl)c(N)n1 | -165% (active)
92 | O=C(CNC(=O)c1ccccc1F)c1ccc(Br)cc1 | -97.5% (active)
93 | O=[N+]([O-])c1ccccc1S(=O)(=O)Nc1cccc2cccnc12 | 59.9%
94 | COc1ccc2[nH]cc(CCN3C(=O)c4ccc(C(=O)O)cc4C3=O)c2c1 | -169% (active)
95 | COc1ccc2c(c1)O/C(=C\c1ccccc1O)C2=O | -94.2% (active)
96 | OC(COc1ccc2ccccc2c1)CN1CCOCC1 (configuration not stated) | -72.5% (active)
97 | CSc1ccccc1NC(=O)c1cnc2sc(C)cn2c1=O | -129% (active)
98 | COC(=O)c1sc(NC(=O)c2ccc(OC)cc2OC)nc1C | 101%
99 | CC1CCN(C(=S)c2ccc(-c3ccc(Cl)cc3Cl)o2)CC1 | -91.3% (active)
100 | O=C(c1cnn2ccccc12)N1CCc2ccccc21 | -123% (active)
101 | O=C(Cc1ccc(F)cc1)N/N=C/c1ccc2c(c1)OCO2 | -93.4% (active)
102 | C/C(=C\C(=O)c1cccnc1)Nc1ccc(C)c(C)c1 | -88.7% (active)
